Experimental data: PubChem BioAssay
Some of the results follow. Calls of active or inactive are those of the source.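 How the source made its calls, unless noted: active means mean inhibition above about 50% in the one-dose retest (limit read from the data); inactive means the rest.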

Columns and labels:
[1] = target: Sentrin-specific protease 8 (Homo sapiens) (UniProt Q96LD8); experiment: SENP8 protease inhibitors, retest, confirmation, biochemical, luminescence, single concentration (AID 488912;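 active means mean inhibition across replicates above about 50%, limit read from the data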); conditions: Recombinant SENP8, Z-RLRGG-aminoluciferin luminescence, 60 min; at 12.5 µM; stronger effect = higher value
Chain of Sentrin-specific protease 8 (Homo sapiens) (Q96LD8 whole entry, looked up): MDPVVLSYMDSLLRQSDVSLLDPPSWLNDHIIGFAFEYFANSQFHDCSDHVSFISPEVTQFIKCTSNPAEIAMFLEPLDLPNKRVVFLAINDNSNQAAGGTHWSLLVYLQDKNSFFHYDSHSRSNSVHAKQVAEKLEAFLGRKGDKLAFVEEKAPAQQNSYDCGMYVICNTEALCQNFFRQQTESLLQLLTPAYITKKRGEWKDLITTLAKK

[2] = target: Sentrin-specific protease 6 (Homo sapiens) (UniProt Q9GZR1); experiment: SENP6 protease inhibitors, confirmation, biochemical, luminescence, single concentration (AID 488915); conditions: recombinant SENP6, Z-RLRGG-aminoluciferin luminescence; at 12.5 µM; stronger effect = higher value
Chain of Sentrin-specific protease 6 (Homo sapiens) (Q9GZR1 628-1112 limits assumed): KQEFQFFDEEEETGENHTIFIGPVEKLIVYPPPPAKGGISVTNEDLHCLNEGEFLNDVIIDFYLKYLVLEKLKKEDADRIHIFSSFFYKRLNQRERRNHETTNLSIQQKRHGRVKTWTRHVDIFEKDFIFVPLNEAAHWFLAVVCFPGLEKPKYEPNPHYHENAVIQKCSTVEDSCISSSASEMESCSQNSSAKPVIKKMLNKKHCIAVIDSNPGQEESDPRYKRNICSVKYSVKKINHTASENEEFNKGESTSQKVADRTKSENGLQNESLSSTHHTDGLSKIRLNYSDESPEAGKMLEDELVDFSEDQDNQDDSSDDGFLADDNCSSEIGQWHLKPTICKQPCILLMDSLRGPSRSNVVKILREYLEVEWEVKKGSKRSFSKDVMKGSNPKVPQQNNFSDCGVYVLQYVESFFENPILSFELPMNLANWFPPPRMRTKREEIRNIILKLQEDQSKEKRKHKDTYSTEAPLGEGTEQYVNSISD

[3] = target: Sentrin-specific protease 7 (Homo sapiens) (UniProt Q9BQF6); experiment: SENP7 protease inhibitors, retest, confirmation, biochemical, luminescence, single concentration (AID 488917); conditions: recombinant SENP7, Z-RLRGG-aminoluciferin luminescence, 40 min; at 12.5 µM; stronger effect = higher value
Chain of Sentrin-specific protease 7 (Homo sapiens) (Q9BQF6 706-1050 limits assumed): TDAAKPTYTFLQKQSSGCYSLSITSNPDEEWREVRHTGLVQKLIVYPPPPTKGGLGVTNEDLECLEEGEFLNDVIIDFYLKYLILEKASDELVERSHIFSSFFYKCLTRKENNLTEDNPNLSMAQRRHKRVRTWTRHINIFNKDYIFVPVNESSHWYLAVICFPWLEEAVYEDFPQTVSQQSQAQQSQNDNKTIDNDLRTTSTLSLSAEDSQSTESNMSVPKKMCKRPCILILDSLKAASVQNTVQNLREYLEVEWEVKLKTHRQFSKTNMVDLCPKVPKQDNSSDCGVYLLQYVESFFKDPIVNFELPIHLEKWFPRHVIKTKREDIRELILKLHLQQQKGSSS

Caspase-3 (Homo sapiens) = Caspase-3 (Homo sapiens) (UniProt P42574); experiment: caspase-3 protease inhibitors, confirmation, selectivity assay for SENP inhibitor project, biochemical, single concentration (AID 488918;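 active means mean inhibition above about 50%, limit read from the data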;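 further: plate controls were enzyme with DMSO for no effect and wells without caspase-3 for full effect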); conditions: purified caspase-3, Z-DEVD-aminoluciferin luminescence, 60 min; at 12.5 µM; stronger effect = higher value
Chain of Caspase-3 (Homo sapiens) (P42574 28-227 limits assumed): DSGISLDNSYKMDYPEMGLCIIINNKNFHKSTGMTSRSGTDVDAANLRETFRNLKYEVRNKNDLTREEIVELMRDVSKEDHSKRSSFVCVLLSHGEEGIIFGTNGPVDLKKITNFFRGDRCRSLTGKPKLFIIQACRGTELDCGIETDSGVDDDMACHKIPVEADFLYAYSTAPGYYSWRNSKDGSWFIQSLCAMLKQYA

[4] = luciferase luminescence interference by compounds, confirmation, artefact control for SENP inhibitor project, biochemical, single concentration, SENP8 reaction pre-completed (AID 488919;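 active means mean inhibition above about 50% when retested at one dose, limit read from the data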;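 further: plate controls were DMSO wells with completed reaction for no effect and substrate without enzyme for full effect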); conditions: Pre-incubated SENP8/Z-RLRGG-aminoluciferin, at 12.5 µM, stronger effect = higher value

Measured: inhibition

O=C(Nc1ccccc1)c1cc2ccccc2[nH]1
inactive: [1] -22.5% | [2] -15.9% | [3] 1.9% | Caspase-3 (Homo sapiens) -4.8% | [4] 8.3%

Cc1ccc(-n2cc3ccc([N+](=O)[O-])cc3n2)cc1
inactive: [1] -5.1% | [2] 20.7% | Caspase-3 (Homo sapiens) 18.7% | [4] -2.9%
active: [3] 61.5%

CC(=O)Oc1ccc2c(=O)oc(-c3ccc([N+](=O)[O-])cc3)nc2c1
inactive: [1] -6.1% | [2] -1.5% | [3] -2.9% | Caspase-3 (Homo sapiens) -2.9% | [4] -4.7%

Cc1cccc(OCC(=O)Nc2ccccc2F)c1
active: [3] 72.8% | Caspase-3 (Homo sapiens) 62.7%
inactive: [1] 20.8% | [2] 30.1% | [4] 35.2%

Cc1nonc1C(=O)N/N=C/c1ccc(O)cc1
active: [1] 99.5% | [2] 101% | [3] 103% | Caspase-3 (Homo sapiens) 99.4% | [4] 66.2%

CC(C)(C)c1ccc(NC(=O)NCc2ccco2)cc1
inactive: [1] -28.3% | [2] -17.7% | [3] -5.7% | Caspase-3 (Homo sapiens) -5.5% | [4] -7.2%

Fc1ccccc1-c1cc2cc3c(cc2cn1)OCO3
active: [2] 79.9% | [3] 79.1% | Caspase-3 (Homo sapiens) 51.6%
inactive: [1] 49.5% | [4] 7.4%

O=C(Cn1ccc([N+](=O)[O-])n1)NCc1cccs1
inactive: [1] -12.3% | [2] -5.9% | [3] -4.5% | Caspase-3 (Homo sapiens) -1.1% | [4] -8.7%

CN1C(=O)/C(=C\c2cc(Br)cs2)c2ccccc21
inactive: [1] 27.2% | [2] 42.4% | [3] 23% | Caspase-3 (Homo sapiens) 18% | [4] 12.1%

CC(C)N(C(=O)Cn1cc(SCC(=O)N2CCCC2)c2ccccc21)C(C)C
inactive: [1] -29.2% | [2] -18.1% | [3] -8.3% | Caspase-3 (Homo sapiens) -6.3% | [4] -6.7%

O=C(Nc1cccc([N+](=O)[O-])c1)c1ccc2c(c1)OCO2
inactive: [1] 29.3% | [2] 38.2% | [4] 9.5%
active: [3] 88% | Caspase-3 (Homo sapiens) 65.1%

O=C(NCc1ccccn1)c1c(O)c2c([nH]c1=O)CCCC2
inactive: [1] -0.6% | [2] 0.3% | [3] -5.1% | Caspase-3 (Homo sapiens) -3.9% | [4] -3.1%

O=C(O)/C=C/C(=O)NNc1ccc([N+](=O)[O-])cc1
active: [1] 67.5% | [2] 65.4% | [3] 92.5% | Caspase-3 (Homo sapiens) 88.6% | [4] 79.3%

CCn1nccc1C(=O)Nc1ccc(Cl)c(Cl)c1
inactive: Caspase-3 (Homo sapiens) 35.5%
active: [1] 61.1% | [2] 57.7% | [3] 80.6% | [4] 66.5%

COc1ccc(C(=O)Nc2ccc(C3(C#N)CCCC3)cc2)cc1OC
active: [1] 93% | [2] 93.6% | [3] 101% | Caspase-3 (Homo sapiens) 91.9% | [4] 83.2%

O=C(Nc1sc2c(c1C(=O)O)CCC2)c1ccccc1F
active: [1] 94.5% | [2] 96.2% | [3] 102% | Caspase-3 (Homo sapiens) 96.3% | [4] 94.5%

COC(=O)c1ccc(NCC(=O)c2ccccc2)cc1
inactive: [1] 10.5%
active: [2] 97.3% | [3] 103% | Caspase-3 (Homo sapiens) 96% | [4] 60.5%

CC(C)CCNC(=O)c1ccc2c(Cl)c3c(nc2c1)CCC3
active: [1] 84.1% | [2] 88.3% | [3] 97.4% | Caspase-3 (Homo sapiens) 57.1% | [4] 52.5%

CCOC(=O)c1cccc(NC(=O)c2ccc(F)cc2F)c1
inactive: [2] 48.2%
active: [1] 54% | [3] 75.9% | Caspase-3 (Homo sapiens) 67.9% | [4] 59.7%

CCOc1ccc(N/C=C/C(=O)c2ccccc2)cc1
active: [2] 94.9% | [3] 63.3% | Caspase-3 (Homo sapiens) 81.1%
inactive: [1] 10.5% | [4] 19.3%

O=C(Nc1ccc(C2CC2(Cl)Cl)cc1)c1cccc([N+](=O)[O-])c1 (stereo not given)
active: [1] 57.6% | [2] 60.1% | [3] 87.5%
inactive: Caspase-3 (Homo sapiens) 36.1% | [4] 29.5%

Cc1ccc(OC(=O)c2cc3ccccc3o2)cc1
active: [1] 50.7% | [2] 51.4% | [3] 90.8% | [4] 64.7%
inactive: Caspase-3 (Homo sapiens) 46.9%

c1ccc(-c2cc(-c3ccccc3)[nH]n2)cc1
inactive: Caspase-3 (Homo sapiens) 38%
active: [1] 69.7% | [2] 64.5% | [3] 85.8% | [4] 71.4%
